Gli-Sufu antag – Gli-Sufu pathway antagonism; 340,000 compounds, 0.74% hits; Sufu-KO-LIGHT fibroblasts, Gli luciferase reporter luminescence; inhibition, % at 5 µM; AID 588413;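 active = inhibition above about 55%, limit read from the data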;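 note: 0% = DMSO-treated cells and 100% = wells with medium but no cells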
697 NFkB inh – inhibitors of the PMA/ionomycin-induced NF-kB reporter in 697 B cells. AID 435022. 697 B-cell NF-kB luciferase reporter, 16 h. inhibition, % at 4 µM. 330,000 compounds, 0.33% hits; in the data active = inhibition above about 35%
COUP-TFII inh – blocks human COUP-TFII nuclear receptor | HEK293T NGFI-A luciferase reporter, luminescence | inhibition, % at 8.6 µM | 370,000 compounds, 0.7% hits | P24468 | AID 686940;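 active = inhibition above a per-plate cutoff, mean inhibition of test wells between control levels plus 3 SD, cut at about 38% in these data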;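 note: cells cotransfected with COUP-TFII expression vector driving the NGFI-A reporter; 0% = median of COUP-TF2 test wells and 100% = reporter-only cells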
Target sequence (P24468 whole entry, looked up): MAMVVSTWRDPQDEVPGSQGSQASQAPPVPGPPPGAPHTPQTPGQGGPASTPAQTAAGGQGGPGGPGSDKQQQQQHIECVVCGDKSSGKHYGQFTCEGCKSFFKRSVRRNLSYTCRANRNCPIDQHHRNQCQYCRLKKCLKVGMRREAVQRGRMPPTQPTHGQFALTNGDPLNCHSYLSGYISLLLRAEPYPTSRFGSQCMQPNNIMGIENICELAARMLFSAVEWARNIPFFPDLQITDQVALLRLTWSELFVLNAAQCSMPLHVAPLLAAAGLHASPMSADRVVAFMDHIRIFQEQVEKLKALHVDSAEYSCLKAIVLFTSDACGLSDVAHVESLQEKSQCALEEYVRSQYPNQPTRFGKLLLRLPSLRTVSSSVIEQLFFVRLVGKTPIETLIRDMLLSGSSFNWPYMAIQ
H9c2 TAG inh – inhibitors of triacylglycerol accumulation. inhibition, % at 12.5 µM. 230,000 compounds, 0.66% hits. H9c2 cells, Nile Red lipid (TAG) fluorescence; cells loaded with 200 µM oleic acid;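 active = pattern-corrected inhibition of lipid staining of at least 50% with the nuclear-stain viability signal not falling by more than 50%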;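 note: 0% = DMSO wells and 100% = triacsin C control wells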
Cardio protect – protects H9c2 cardiomyocytes from peroxide injury | H2O2 injury protection, ATPLite, 2 h | protection from H2O2 cell death, % at 20 µM | 360,000 compounds, 0.63% hits;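 active = compounds giving at least 50% protection of heart cells from peroxide-induced death in the single-dose screen, raw or plate-pattern-corrected value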;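 note: 0% = DMSO wells with peroxide and 100% = DMSO wells without peroxide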
Jurkat NFkB inh – inhibitors of the PMA/ionomycin-induced NF-kB reporter in Jurkat cells; 330,000 compounds, 0.53% hits; PMA/ionomycin-induced NF-kB luciferase reporter, luminescence; inhibition, % at 4 µM; AID 435003; in the data active = inhibition above about 50%
Jurkat NFkB conf – lowers PMA/ionomycin-induced NF-kB signal in Jurkat cells | inhibition, % at 4 µM | shares compounds with Jurkat NFkB inh | AID 435020 | 2,700 compounds, 27% hits | Jurkat NF-kB luciferase, 16 h;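 active = inhibition reaching about 45% at 4 µM in either replicate, limit read from the data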;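 note: plate controls were PMA/ionomycin stimulated DMSO wells for no effect and unstimulated DMSO wells for full effect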
* hit, by the source's call; / = no result shown. Only some compounds are listed: those with a hit (about 2.6% of all), similar ones and a draw of the others.

SMILES | Gli-Sufu antag | 697 NFkB inh | COUP-TFII inh | H9c2 TAG inh | Cardio protect | Jurkat NFkB inh | Jurkat NFkB conf
O=C(OCC#CCSc1nnc(-c2cccc3ccccc23)o1)c1ccsc1 | / | / | 0 | / | / | / | /
O=C(COC(=O)Cc1n[nH]c(=O)c2ccccc12)Nc1c(Br)cc([N+](=O)[O-])cc1Br | 4 | / | 11 | 1 | 97* | / | /
COc1ccc(N2CCc3c(C)nc4c(OC)cccc4c32)cc1 | 8 | -124 | 1 | 38 | -26 | 64* | 31
CCN(CC)c1ccc(NC(=O)c2ccc(Br)o2)cc1 | -94 | -91 | -50 | 16 | -24 | -153 | -63
CCc1ccccc1NC(=O)c1cc(S(=O)(=O)N2CCc3ccccc32)cn1C | -4 | 5 | 22 | 0 | -12 | 8 | /
COc1ccc2c(c1)CCc1c(C(=O)NC3CCCCC3)noc1-2 | -89 | -146 | -13 | / | -13 | -180 | -125
C[C@H](O)[C@@H]1C(=O)N2CCc3c([nH]c4cccc(-c5ccccc5)c34)[C@@H]2C[C@@H]1N(C)C(=O)Nc1ccccc1 | / | / | -15 | / | / | / | /
Cn1c(NCc2ccco2)nc2c1c(=O)n(Cc1ccc(Br)cc1)c(=O)n2C | 12 | 22 | -26 | / | 32 | 13 | /
COc1ccc(OC)c(-c2nnc3n2N=C(c2ccc(OC)c(OC4CCCC4)c2)CS3)c1 | 51 | 11 | -28 | / | 6 | 79* | 63*
CC(=O)Nc1ccc(C(=O)Nc2cccc(S(=O)(=O)N(C)c3ccccc3)c2)cc1 | -22 | -2 | 16 | -9 | 0 | 2 | /
CCC[C@H](/C=C/C(=O)OC(C)(C)C)Sc1ccc(N)cc1 | / | / | 11 | / | / | / | /
COc1ccc(OC)c(-c2nnc3n2N=C(c2ccc(OC)c(OC)c2)CS3)c1 | 47 | -41 | -130 | / | 0 | 58* | 44
Cc1ccc(S(=O)(=O)N2CCCCC2CCNC(=O)C(=O)NCc2ccccc2)cc1 (stereo not drawn) | 6 | -57 | -18 | 39 | -1 | 63* | 19
Cc1c(OCC(=O)NCCN2CCOCC2)ccc2c3c(c(=O)oc12)CCC3 | -12 | 8 | -11 | / | -3 | -9 | /
CC(C)C1COC(c2cccc3ccccc23)=N1 (stereo not drawn) | -40 | -193 | -20 | -5 | -10 | -159 | -40
CCN(CC)c1ccc(/C=N/NC(=O)c2cccc(S(=O)(=O)N3CCOCC3)c2)c(O)c1 | / | -10 | 15 | 42 | 24 | 64* | 28
c1ccc2c(c1)nc(Nc1ccc3c(c1)OCO3)c1nnnn12 | -13 | 2 | -11 | -8 | 56* | -33 | /
OCCCN1CCC2(CCC(c3ccccc3)CC2)C1 (stereo not drawn) | / | / | -4 | / | / | / | /
Cc1ccccc1CN1CCCCC(NC(=O)C(C)(C)C)C1=O (stereo not drawn) | / | / | 2 | / | / | / | /
CCOC(=O)c1cnc(-n2nc(C)cc2C)nc1NCc1ccc2c(c1)OCO2 | 2 | -19 | 14 | 8 | 16 | -16 | /
COc1cccc(/C=C2\CC3(OC(=O)C4CCCC4)CCCN2C3)c1 (stereo not drawn) | / | / | -4 | / | / | / | /
Cc1ccc(-c2cc(-c3nnc(SCC(=O)Nc4nccs4)n3N)[nH]n2)cc1 | / | / | -36 | / | / | / | /
O=S1(=O)c2c(cccc2N2CC[C@@H](O)C2)O[C@H]2CCN1C2 | / | / | -5 | / | / | / | /
O=C(Nc1ccc(F)cc1)OC1CC2CC1[C@H]1CCCCN1[C@H]2Cc1ccccc1 (stereo partly drawn) | / | / | 5 | / | / | / | /
CC(=Nc1ccc(Cl)cc1N)c1c(O)cc(C)oc1=O | / | / | -53 | / | / | / | /
SMILES | Gli-Sufu antag | 697 NFkB inh | COUP-TFII inh | H9c2 TAG inh | Cardio protect | Jurkat NFkB inh | Jurkat NFkB conf
O=C(/C=C/Nc1cccc([N+](=O)[O-])c1)c1cccs1 | -10 | -120 | -54 | / | -1 | -158 | -79
COC(=O)C1CN(CCc2ccccc2)CCS(=O)(=O)N1Cc1ccc(C(F)(F)F)cc1 (stereo not drawn) | / | / | 8 | / | / | / | /
Cc1ccc(O)c(NC(=O)Cc2ccc3ccccc3c2)c1 | 28 | -23 | 18 | 11 | -6 | 74* | 37
COc1ccc(NC(=O)C(=O)NCC(c2ccco2)N2CCc3ccccc32)cc1 (stereo not drawn) | 17 | -66 | / | 23 | 0 | 64* | 12
C#CCN1CC(N(C)CCOC(=O)c2ccc(OC)c(OC)c2)CS1(=O)=O (stereo not drawn) | / | / | -4 | / | / | / | /
O=C(Nc1ccc(S(=O)(=O)N2CCCCC2)cc1)c1ccc(CN2CCOCC2)cc1 | 38 | 12 | / | / | -6 | 62* | 61*
CCCC[C@H]1C2CC(OC(=O)Nc3ccc(F)cc3)C(C2)[C@H]2CCCCN21 (stereo partly drawn) | / | / | -3 | / | / | / | /
CC(=O)NC(Cc1ccc2c(c1)OCO2)C(=O)N1CCCC1 (stereo not drawn) | / | / | -21 | / | / | / | /
Nc1ccc(C(=O)OCCc2ccccc2)cc1 | -123 | -50 | -41 | -11 | -8 | -72 | /
Cc1cc(C)cc(NC(=O)CN2C(=O)NC(C)(c3ccccc3)C2=O)c1 (stereo not drawn) | 5 | 10 | 4 | 27 | 2 | 15 | /
Cc1ccc2c(c1)Sc1c(ccc3ccccc13)N2 | -92 | -219 | -42 | 38 | -24 | -171 | -28
CC1CCN(c2c(NCc3ccc(C(=O)N4CCc5ccccc54)cc3)c(=O)c2=O)CC1 | 17 | -7 | 13 | 61 | -3 | 58* | 45
COc1cc(C(=O)N/N=C(\C)c2ccc3c(c2)OCO3)cc(OC)c1OC | 6 | -26 | -97 | / | -3 | 52* | 2
Cc1ccc(NC(=S)NNC(=O)CSc2nc3sc4c(c3c(=O)n2-c2ccccc2)CCCC4)cc1 | / | / | 5 | / | / | / | /
Cn1cc(/C=N/n2cnc3scc(-c4ccccc4)c3c2=O)c2ccccc21 | 14 | -20 | -9 | 43 | 38 | 63* | 25
O=S(=O)(CC1NCc2cc(F)ccc21)NCc1ccc(F)cc1 (stereo not drawn) | / | / | -7 | / | / | / | /
Oc1ccc(/C=N/Nc2nccnc2Cl)c(O)c1 | 45 | -37 | -46 | -50 | 52* | 48 | /
COc1cccc(-c2cc(C(=O)Nc3cc(C)n(Cc4ccc(Cl)cc4)n3)no2)c1 | -3 | 28 | 17 | / | -8 | 61* | 42
Cc1ccc(CN=C2Nc3ccccc3CS2)cc1 | -157 | -208 | -50 | -90 | -17 | -171 | -80
O=C(Nc1ccccc1)C(=O)Nc1ccc2c(c1)N(C(=O)C1CC1)CCC2 | -90 | -151 | -37 | 1 | 6 | -163 | -71
COc1cccc(N/C(N)=N/c2nc(CSc3ccccn3)cc(=O)[nH]2)c1 | / | -45 | / | / | / | 58* | 56*
CNc1nc(N)c([N+](=O)[O-])c(Nc2cccc(OC)c2)n1 | / | / | -31 | / | / | / | /
Cc1ccc(NC(=S)NCC23C=CC(O2)C2C(=O)N(c4ccc(C)cc4)C(=O)C23)cc1 (stereo not drawn) | 9 | -6 | 7 | / | -5 | -5 | /
CCOC(=O)N1CCN(c2ncnc3c2cnn3-c2ccc(OC)cc2)CC1 | 26 | / | 2 | -1 | -4 | / | /
COc1ccc(-c2cc3ccccc3s2)cc1[C@H]1[C@H]2C=CC[C@@H](C)[C@@H]2C(=O)N1Cc1ccccc1 | -22 | -80 | -15 | 13 | -10 | -114 | /

Screening results (PubChem BioAssay)
